The whole screen tested about 67,000 compounds, of which fewer than 10 were called active. Calls follow the shape of the dose curve; as a rule, active = well fitted activation curve with a large enough effect (not every such curve was filed as active); inconclusive = small, poorly fitted or top-dose-only effect, or another doubt; inactive = no such curve, though single readings can be large or run the other way. Only a sample is shown.
Test: Ubiquitin-GFP Assay
Details: Ubiquitin-GFP reporter cells, proteasome inhibition, GFP fluorescence, untreated = 0%, 10 µM MG-132 = 100%; series mostly up to 45.9 µM
Text: NIH Chemical Genomics Center [NCGC]
NIH Molecular Libraries Screening Centers Network [MLSCN]
The ubiquitin-proteasome pathway is present within all eukaryotic cells and plays roles in normal cellular functions and disease-related dysfunction. Proteins are tagged with a poly-ubiquitin chain that targets them for the proteasome, a multimeric protease, that degrades the protein into peptides and free ubiquitin. The proteasome has a key role in regulating cell cycle and growth and is known to control the levels of cyclins and CDK inhibitors as well as tumor suppressor proteins. Additionally, the activation of NF- B is controlled by ubiquitin-labeling and degradation of the inhibitory protein I B . […] With this in mind, proteasome inhibitors such as MG-132 and PS-341 have been used to inhibit tumor cell growth.
A cellular assay for ubiquitin-proteasome function was used to find chemical probes of this pathway. The assay used an ubiquitin-GFP construct expressed in U2OS cells (BioImage). Under basal conditions little GFP can be detected as it is degraded by the proteasome. However, treatment of the cells with a proteasome inhibitor such as MG-132 results in a rise in GFP levels that can be detected in as little as four hours. We used the Acumen-Explorer laser plate cytometer having a 488 nm laser as an excitation light source to detect the GFP. Compounds were screened in 1536-well plates using qHTS with a concentration-titration series range that varied from 46 uM to 2.9 nM.
NCGC Assay Protocol Summary:
Cells (U20S ps 2042) expressing ubiquitin (G76V-GFP) were maintained in DMEM with Glutamax-1 and high glucose, 10% FBS, 1% (v/v) penicillin-streptomycin, 0.5 mg/mL Geneticin (G418). The cells were seeded in 1536-well plates using a solenoid-based dispenser at 700 cells/5ul in DMEM medium with Glutamax-1 and high glucose containing 0.5% FBS, w/o phenol red, 25 mM HEPES. The plates were incubated at 37 °C/5% CO2 overnight. Then 23 nl of MG-132 in DMSO was added to the control wells at a final concentration of 10 uM. Next, 23 nL of library compounds in DMSO were added to the sample wells. The plates were incubated for 4 hrs at 37 °C/5% CO2. Following this incubation the plates were read on the Acumen using a cell object definition of 15 to 100 um in width and depth and a window of Total Intensity of between 77,200 and 2,720,000 FLU to enumerate GFP-expressing cells.
The %Activity was determined from the basal and MG-132 treated control wells. %Activity was determined by normalizing to the difference in signal between basal cells (0% Activity) and cells incubated with 10 uM of the proteasome inhibitor MG-132 (100% Activity). Concentration-response curves were fitted to the signals arising from the GFP fluorescence.
Assay Protocol Summary Table
Sequence Parameter Value Description
2. Time O/N 37C incubation
4. Compound 23 nL Libraries (46 uM to 2.9 nM)
5. Time 4 hr 37C incubation
6. Detector Acumen Total Intensity, GFP fluorescence (488 ex/515 em)
Keywords: NIH Roadmap, MLSCN, MLI, MLSMR, BioImage, proteasome, ubiquitin-GFP, qHTS, NCGC

Activation (GFP accumulation), inactive:
Cc1cc(C(=O)O)c(S(C)(=O)=O)s1, CCn1nnc(NC(=O)c2cc(Cl)c(OC)c(Cl)c2)n1, CCC(c1nnnn1C1CCCC1)N(Cc1cccs1)Cc1cc2cccc(C)c2[nH]c1=O (stereo not drawn), Cc1ccccc1CSc1nnc(-c2ccccn2)n1N, Cn1c(=O)c(CCc2ccccc2)nc2cnc(Nc3ccccc3)nc21, COc1ccccc1CN1CC2(CCN(S(=O)(=O)c3ccccc3)CC2)C1, CC(C)(O/N=C(\C(=O)N[C@@H]1C(=O)N2C(C(=O)[O-])=C(C[n+]3ccccc3)CS[C@@H]12)c1csc(N)n1)C(=O)O, CCc1cc(Br)ccc1NC(=O)C1CCCO1 (stereo not drawn), O=C(O)c1c(Br)c(Br)c(Br)c(Br)c1C1c2ccc(O)cc2Oc2cc(O)ccc21 5.65% [at 9.17 µM], CS(=O)(=O)N1CCC2(CC1)CN(c1ccncc1)C2, NCC(=O)[C@@H](O)[C@H](O)[C@H](O)CO 1.45% [at 9.17 µM], O=C(c1ccco1)N1CCC[C@@]2(CCN(c3ccccc3)C2)C1, Cc1ccc(-c2cc(C(F)(F)F)n3nc(C(=O)N4CCCC4)cc3n2)cc1 6.67% [at 9.17 µM], CC(C)CSC[C@@H]1O[C@H](n2cnc3c(N)nccc32)[C@H](O)[C@@H]1O -1.11% [at 9.17 µM], O=C(Nc1nc2ccc(S(=O)(=O)N3CCCC3)cc2s1)C1CCCO1 (stereo not drawn), O=C(Cn1ccc(=O)[nH]c1=O)Nc1ccc(C(=O)O)c(O)c1 -3.58% [at 9.17 µM], CNc1cc(-c2c(C)noc2C)ncn1, CCOC(=O)c1cc(C)sc1NC(=O)C1CCC1, CC(Sc1sc(=S)sc1SC(C)C(=O)O)C(=O)O (stereo not drawn), CCCOc1ccc(-c2nc(N)n[nH]2)cc1, CC(C)NS(=O)(=O)c1ccc(CCC(=O)N2CCOCC2)cc1, CCOC(=O)c1sc(/N=C/Nc2nc(C)c(C(=O)OCC)s2)nc1C, CCCCCCCCCCCC(=O)O[C@H](CC(=O)O)C[N+](C)(C)C, CC(=O)O[C@]1(C(C)=O)CC[C@@H]2[C@@H]3C=C(C)C4=CC(=O)CC[C@@]4(C)[C@H]3CC[C@]21C, CCCSC1=C(C#N)C(c2ccccc2C)C(C(=O)OC)C(=O)N1 (stereo not drawn), Nc1ccc2[nH]cc(CCC(=O)O)c2c1 -1.62% [at 9.17 µM], Cn1c(NC(=O)c2ccc3c(c2)OCO3)cc(=O)n(C)c1=O, N#CCCn1c(=O)c(-c2cc(F)cc(F)c2)nc2cnc(Oc3ccccc3)nc21, CCCCNc1nc(C)nc2c1nc(-c1ccccc1)n2CCCCN(CC)CC, Cc1ccc(N2CCN(S(=O)(=O)c3ccc(F)cc3)CC2)c(C)c1, CN(Cc1ccco1)c1cc(-c2ccccc2C(F)(F)F)ncn1, COCCn1c(=O)c(CCc2ccccc2)nc2cnc(N3CCNCC3)nc21, CCCCN(CCCC)C(=O)CCS(=O)(=O)c1ccc2c(c1)n(C)c(=O)c(=O)n2C, COc1cccc(-c2cc(NCCc3c[nH]c4ccc(OC)cc34)ncn2)c1, Cc1ccccc1N1CCN(S(=O)(=O)C[C@@]23CC[C@H](C[C@H]2NC(=O)[C@@H](N)CCS(C)(=O)=O)C3(C)C)CC1, O=C(C1CCN(S(=O)(=O)c2cnc[nH]2)CC1)N1CCN(Cc2ccc3c(c2)OCO3)CC1, Nc1cc(OC(=O)c2ccccc2Br)nn1S(=O)(=O)c1ccccc1, CN1[C@@H]2CC[C@H]1CC(NC(=O)c1nn(C)c3ccccc13)C2 (stereo partly drawn), O=C(/C=N/O)Nc1ccccc1, CCOc1ccccc1-n1c(SCC(=O)N2CCCC2)nnc1-c1ccoc1C, CN1CCN(c2ncncc2-c2ccc(C(=O)N(C)C)cc2)CC1, O=C(c1cc(C(F)(F)F)cc(C(F)(F)F)c1)N1CCC2(CCCN(c3ccccn3)C2)CC1, COC(=O)Nc1nc2ccc(Sc3ccccc3)cc2[nH]1, CCOC(=O)C1CCN(C(=O)COc2cc(C)c(Br)c(C)c2)CC1, COCCn1c(=O)c(C)nc2cnc(N(C)C)nc21, Cc1ccc(S(=O)(=O)c2nc(NCCCn3ccnc3)sc2Cl)cc1, COc1ccccc1-c1cc(NCc2cccs2)ncn1, Cc1c(NC(=O)c2cccnc2)c(=O)n(-c2ccccc2)n1C, COc1cccc(N2C(=O)CC(N3CCN(S(=O)(=O)c4ccccc4)CC3)C2=O)c1 (stereo not drawn), Cc1cc(C(F)(F)F)nn1CC(=O)N1CCCC1, CC(=O)N1CCC2(CCCN(Cc3ccc(C#N)cc3)C2)CC1, CC(NC(=O)c1cc(-c2ccccc2)on1)c1ccccc1 (stereo not drawn), N#CCCn1cnc2ccccc21, O=C(CCN1C(=O)c2ccccc2C1=O)Nc1ccncc1, Clc1ccccc1-c1cc(NCCN2CCOCC2)ncn1, CCCS(=O)(=O)N1CCCC(C(=O)NCc2ccco2)C1 (stereo not drawn), COc1ccc(-c2noc(CN(C)S(=O)(=O)c3ccc(C)cc3)n2)cc1, Cc1nc2cnc(Nc3ccccc3)nc2n(C[C@H]2CCCO2)c1=O, COc1ccccc1CNc1cc(-c2ccccc2CN(C)C)ncn1, CCn1c(=N)c(C(=O)NCCCOC)cc2c(=O)n3cccc(C)c3nc21, Oc1ccc(Cn2cc[nH]c2=S)cc1, O=C(Nc1cccc(F)c1)N1CCC2(CC1)CCN(S(=O)(=O)c1ccccc1)CC2, CCOc1ccc(N=NS(=O)(=O)O)cc1 -2.9% [at 9.17 µM], NC(=S)c1ccc(C(N)=S)o1, COc1ccc(CN2CC(C(=O)NCCN3CCN(c4ccccc4F)CC3)CC2=O)cc1 (stereo not drawn), COC(=O)c1ccc2c(c1)S(=O)(=O)NC(=NCCCN1CCOCC1)S2, CN(C(=O)CN(CCO)CC(=O)N(C)C(C)(C)Cc1ccccc1)C(C)(C)Cc1ccccc1, O=C(O)C1=CCCN(CCON=C(c2ccccc2)c2ccccc2)C1
